Measurements as given in PubChem BioAssay AID912 (National Center for Advancing Translational Sciences (NCATS), 2007).
Values joined by “and” are separate entries in the source; they are usually repeats but may differ in a detail not shown here. Equal values may be shown once. The whole screen tested about 70,000 compounds, of which about 470 (0.67%) were called active. Inconclusive results (about 18%) are left out. Calls follow the shape of the full dose curve. Only a selection was taken, and actives are over-represented in it overall.

Test: qHTS Assay for Anthrax Lethal Toxin Internalization; also: nearly all actives have a fitted effect of over 50% in size
Details: Cells, FRET ratio (460/530); series mostly up to 40 µM; activity change, negative = inhibition: at the top concentration
% is scaled to controls: 0 for no effect and ±100 for the full control effect; potency is read from the fitted curve at half-maximal effect.

SMILES | activity change, negative = inhibition | Potency
O=C(O)C1CCCN(S(=O)(=O)c2cccc3cccnc23)C1 (centres undefined) | 0.387% (inactive) | 
Cc1nc2cnc(N3CCNCC3)nc2n(CCc2ccccc2)c1=O | 1.57% (inactive) | 
FC(F)(F)c1ccccc1-c1cc(NCc2ccccc2)ncn1 | 18.2% (inactive) | 
CC(C)CN1CCc2nc(-c3ccccc3)c3c(c2C1)COC(C)C3 (centres undefined) | -16% [at 8 µM] (inactive) | 
Cc1cccc(C(=O)O)c1[N+](=O)[O-] | 4.62% (inactive) | 
COC(=O)c1ccc(C(NC(=O)OCc2ccccc2)/C(C)=C/[C@@H](C)C(=O)NCc2cc(C)on2)cc1 (some centres undefined) | 0.057% (inactive) | 
O=C(CSC1=Nc2ccccc2C2=NC(c3ccccc3)C(=O)N12)NCC1CCCO1 (centres undefined) | 0.99% (inactive) | 
CO[C@H]1COC(=O)[C@@H](OCc2ccccc2)/C=C\[C@H](C)[C@@H](OC)COC(=O)[C@H](OCc2ccccc2)/C=C\[C@@H]1C | -4.42% [at 8 µM] (inactive) | 
COc1ccc(Br)c2c1C[C@H](C(=O)O)CC2 | -10.3% [at 8 µM] (inactive) | 
Oc1ccc(O)c2c(O)cccc12 | -2.4% (inactive) | 
O=C(NCCc1ccc(Cl)cc1)C1CC(=O)N(C2CCCCC2)C1 (centres undefined) | 0.384% (inactive) | 
Brc1cc(Br)c(Oc2cc(Br)c(Br)cc2Br)cc1Br |  | 1 µM (active)
COCCNC(=O)COc1ccc(C)c(C)c1 | -6.37% (inactive) | 
COc1ccc2nccc(C(=O)O)c2c1 | -6.5% [at 3.58 µM] (inactive) | 
COC(=O)[C@@]1(Cc2ccc(F)cc2)[C@H]2c3cc(C(=O)N4CCCC4)n(C[C@H](O)CO)c3C[C@H]2CN1C(=O)c1ccccc1 | inactive | 
C#CCC(C(=O)OC)(C(=O)OC)C(C[N+](=O)[O-])c1ccccc1 (centres undefined) | 2.17% [at 8 µM] (inactive) | 
CC(C)CC1(C(=O)NCc2ccccn2)C=CCN1C(=O)c1ccccc1 (centres undefined) | -3.7% (inactive) | 
COC(=O)C1(C)C=CC2(CCCCC2)N1C(C)=O (centres undefined) | 5.36% (inactive) | 
C[C@@H]1/C=C\CC(=O)OC[C@H]2O[C@@H](C=C[C@@H]2O)[C@H](C)/C=C\CC(=O)OC[C@H]2O[C@H]1C=C[C@@H]2O | 0.461% [at 0.32 µM] (inactive) | 
CCOc1ccc(/C(O)=C2/C(=O)C(=O)N(Cc3cccnc3)C2c2ccc(N(C)C)cc2)c(C)c1 (centres undefined) | 2.08% (inactive) | 
CC1(C)Cc2ccccc2-c2nc(CN3CCOCC3)[nH]c(=O)c21 | -0.761% (inactive) | 
COc1cccc([C@H]2Oc3ccc(OC)cc3/C(=N\OCC[C@@H]3C=C[C@H](OC(C)=O)[C@H](COC(C)=O)O3)[C@@H]2O)c1 | -2.18% [at 8 µM] (inactive) | 
O=C(Cl)c1ccccc1[N+](=O)[O-] | -11.9% (inactive) | 
O=C(Nc1ccncc1)c1cc2ccccc2o1 | -5.1% (inactive) | 
COc1ccc2[nH]cc(CCNc3ncnc4ccc(-c5ccc(C(=O)N(C)C)cc5)cc34)c2c1 | -21.2% (inactive) | 
CCOC(=O)N/N=C1/C[C@@H](O)[C@@H](O)[C@@H]2[C@@H]3C(=O)N(CC)C(=O)[C@H]3CC[C@H]12 | 4.77% [at 8 µM] (inactive) | 
COc1ccc(N)c(C)c1 | 1.73% (inactive) | 

SMILES | activity change, negative = inhibition | Potency
CC(C)(C)NCC[C@@H](O)c1cc(C(F)(F)F)nc2c(C(F)(F)F)cccc12 | -2.37% [at 8 µM] (inactive) | 
COC(=O)NC(c1ccccc1)[C@]1(C(C)=O)CCCC1=O (some centres undefined) | -2.74% [at 8 µM] (inactive) | 
COC(=O)C1(C)C=CCN1C(=O)c1ccccc1 (centres undefined) | 1.85% (inactive) | 
O=C(COc1ccc2oc3c(c2c1)CCCC3)Nc1ccccn1 | -10.7% (inactive) | 
NCC[Se][Se]CCN |  | 0.0794 µM (active)
S=c1c2[nH]cnc2ncn1CCSc1ncnc2nc[nH]c12 | -7.68% [at 8 µM] (inactive) | 
CCOC(=O)C1CCc2nc3ccccc3c(=O)n21 (centres undefined) | 5.34% (inactive) | 
CO[C@H]1COC(=O)CCC[C@@H](C)[C@H](OC)COC(=O)[C@@H](C)NC(=O)C/C=C\[C@@H]1C | -7.25% [at 8 µM] (inactive) | 
CCCC[C@H]1C(=O)N(c2ccccc2)N(c2ccc(O)cc2)C1=O | -4.13% [at 3.58 µM] (inactive) | 
CCN1CCCC1CNC(=O)c1cc2c(=O)n(C)c3ccccc3c2n1C (centres undefined) |  | 10 µM (active)
CC1CCCC(C)N1CCCNC(=O)c1cc2c(=O)n(C)c3ccccc3c2n1C (centres undefined) |  | 3.98 µM (active)
CCCCCCCCCCCC(=O)O[C@H](CC(=O)O)C[N+](C)(C)C | -25.3% (inactive) | 
Oc1cc2c(cc1O)CN(C(=S)NCCc1ccc(Cl)cc1)CCC2 |  | 15.8 µM (active)
Cc1sc2c(c1C)c(=O)n(-c1ccccc1)c1nncn21 | 6.99% (inactive) | 
Cn1c(=O)c(C(=O)Nc2ncccn2)c(O)c2ccccc21 | -1.9% (inactive) | 
O=C(c1ccncc1)N1CCC2(CCN(Cc3cc(C(F)(F)F)cc(C(F)(F)F)c3)CC2)CC1 | 10.9% (inactive) | 
O=C(Cl)c1ccc([N+](=O)[O-])cc1 | -9.99% (inactive) | 
C/C(CCN1CCCCc2nc(C)c(C)cc21)=N\O[C@@H](C)c1cn([C@@H]2COC[C@@H]2O)nn1 | 16% [at 8 µM] (inactive) | 
Cc1c(NC(=O)Nc2ccccc2Cl)sc(=S)n1C | -4.94% (inactive) | 
N#CCCn1c(=O)c(-c2cc(F)cc(F)c2)nc2cnc(Oc3ccccc3)nc21 | -8.39% (inactive) | 
C=CCOC(=O)c1ccccc1C(=O)OCC=C | 15.7% (inactive) | 
O=P(c1cccs1)(c1cccs1)c1cccs1 | 5.29% (inactive) | 
C[C@]1(C(=O)NCCc2c[nH]c3ccccc23)C=C[C@@H](Cc2ccccc2)N1C(=O)c1ccccc1 | 1.11% (inactive) | 
c1ccc(CN2CC[C@@]3(CCCNC3)C2)cc1 |  | 10 µM (active)
COC(=O)C1=C(C)N(Cc2ccccc2)C2=C3C(=O)N(c4ccccc4)C(=O)C3[C@@](O)(C(=O)OC)C(=O)N2C1c1ccccc1 (some centres undefined) | -8.4% [at 8 µM] (inactive) and -8.22% [at 8 µM] (inactive) | 
C=CCOC(=O)COCCC(C)C | 5.37% (inactive) | 
CC(C)(O)/C=C\C(=O)[C@](C)(O)[C@H]1[C@H](O)C[C@]2(C)[C@@H]3CC=C4[C@@H](C=C(O)C(=O)C4(C)C)[C@]3(C)C(=O)C[C@@]12C |  | 0.0316 µM (active)
